SW480 rereplic: A quantitative high throughput screen for small molecules that induce DNA re-replication in SW480 colon adenocarcinoma cells | Potency, µM (series often up to 46.1 µM), for inactives: top-dose re-replication activation, most hits filed as activators | hit rate 1.8% among 340,000 | SW480 DNA re-replication, Hoechst DNA content imaging, 48 h | AID 624297, 2012; further: % of control where 0% means no effect; nearly all actives have a fitted effect of over 55% in size
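First, 250 cells per well were seeded. Next, compound or vehicle (23 nL) was pinned in, plates sat 48 hr at 37 C. Finally Hoechst was added for 40 min before fluorescence scanning.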
KB-V1 MDR tox: qHTS assay for MDR1-selective chemotherapeutics: Primary screen using the drug-selected MDR subline cells KB-V1; KB-V1 MDR cells viability, CellTiter-Glo, 72 h; Potency, µM (titrated, usually from 46.1 µM), hits mostly cytotoxic; hit rate 3.4% among 400,000; further: on the % scale 0 is the no-effect control and ±100 the full control effect; nearly all actives have a fitted effect of over 60% in size
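Potencies derive from concentration-effect curves fitted to normalized luminescence (CellTiter-Glo) of KB-V1 cells treated for 72 h at 37 degrees C in phenol-red-free DMEM containing 10% FBS.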
KB-3-1 cytotox: qHTS assay for MDR1-selective chemotherapeutics: Primary screen using the parental adenocarcinoma cell KB-3-1; AID 1347075, 2019; KB-3-1 viability, CellTiter-Glo ATP luminescence, 72 h; hit rate 1.4% among 400,000; Potency, µM (series often up to 46.1 µM), usual class: cytotoxic; further: on the % scale 0 is the no-effect control and ±100 the full control effect; nearly all actives have a fitted effect of over 60% in size
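Parental KB-3-1 viability, qHTS format: 72 h compound exposure, 37 °C; CellTiter-Glo; media-only wells and DMSO plates as controls; concentration-effect fits on corrected data.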
PINK1 expr mod: A Quantitative High throughput Screen to Identify Chemical Modulators of PINK1 Expression; PINK1 immunofluorescence, high-content cytometry, 24 h; Potency, µM (top dose mostly 76.6 µM), for the others: at the top dose activation (PINK1 increase), usual class: activators; hit rate 0.2% among 410,000; AID 624263, 2012; active means well fitted activation curve with a large enough effect; inconclusive means small, poorly fitted or top-dose-only effect; cell line not stated here; further: % of control where 0% means no effect; nearly all actives have a fitted effect of over 65% in size
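PINK1 protein, normally rapidly degraded, was detected by immunofluorescence after 24 hour compound treatment of a stable cell line. Titration data (5 concentrations) came from laser-scanning cytometry, with CCCP-treated wells as controls.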
PTAP TSG101 blk: qHTS Assay for Iinhibitors of HIV-1 Budding by Blocking the Interaction of PTAP/TSG101. Tumor susceptibility gene 101 protein (Homo sapiens), Q99816. AID 493005, 2010. Fluorescence polarization, FITC-PTAP peptide / Tsg101 binding. 340,000 tested, under 10 active. Potency, µM (titrated, usually from 115 µM), for the others: at the top dose activity change, negative = inhibition, most hits filed as inhibitors; active means well fitted inhibition curve with a large enough effect in the main read-out, with a control signal flat, not every such curve was filed as active; inconclusive means small, poorly fitted or top-dose-only effect, or effect the other way, or a change in a side signal; inactive means no such curve, though single readings can be large or run the other way; further: % of control where 0% means no effect
Target sequence (Q99816 whole entry, looked up): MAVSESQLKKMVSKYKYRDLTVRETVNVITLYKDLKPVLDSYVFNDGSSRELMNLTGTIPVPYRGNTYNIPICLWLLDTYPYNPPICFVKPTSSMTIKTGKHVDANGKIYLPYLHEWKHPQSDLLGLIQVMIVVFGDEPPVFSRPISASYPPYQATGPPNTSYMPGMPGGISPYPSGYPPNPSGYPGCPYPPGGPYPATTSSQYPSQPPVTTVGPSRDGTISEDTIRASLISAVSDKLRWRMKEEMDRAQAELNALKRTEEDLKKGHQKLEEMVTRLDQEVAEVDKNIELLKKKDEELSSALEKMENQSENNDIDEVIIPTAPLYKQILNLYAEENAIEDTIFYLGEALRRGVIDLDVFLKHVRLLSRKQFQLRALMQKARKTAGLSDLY
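FP read-out: FITC-PTAP peptide, 50 nM final, binding Tsg101 binding domain, 10 uM final; 20 min, r.t.; 10 mM HEPES pH 7.5, 0.15 M NaCl, 0.01% Tween 20, 3 mM EDTA, 0.1 mM TCEP.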
MCF10A rereplic: A quantitative high throughput screen for small molecules that induce DNA re-replication in MCF 10a normal breast cells. Potency, µM (doses to about 46.1 µM), for inactives: at the top dose activity, positive = re-replication, actives largely listed as activators. MCF 10A DNA re-replication, Hoechst nuclear intensity, 48 h. AID 624296, 2012. hit rate 2.9% among 350,000; further: % of control where 0% means no effect; nearly all actives have a fitted effect of over 50% in size
Active calls of the source: *; i = inactive; u = inconclusive; x = no result shown; ! = not active in a repeat; [ ] = another dose, or the depositor's remark. This is a sample that favours compounds with a hit; in the whole collection about 6.8% have one here. Unless noted, the call rests on the fitted dose curve; in most records, active means well fitted curve in the direction sought with a large enough effect; inconclusive means small, poorly fitted or top-dose-only effect, or another doubt; inactive means no such curve, though single readings can be large; an effect the other way counts as inactive or inconclusive. Potency means the concentration at half of the fitted maximal effect.

SMILES	SW480 rereplic	KB-V1 MDR tox	KB-3-1 cytotox	PINK1 expr mod	PTAP TSG101 blk	MCF10A rereplic
COc1ccc(-c2nn(-c3ccccc3)cc2C(=O)N2c3ccc(C)cc3C3CN(C)CCC32)cc1 (stereo not drawn)	2.4%	i	i	2.4%	-0.6%	u
COc1ccccc1N1C(=O)NC(=O)/C(=C/c2ccc3c4c(cccc24)CC3)C1=O	-3.1%	i	i	6.1%	-8.1%	11.1%
CCN(CC)S(=O)(=O)c1ccc(NN=C(C#N)C#N)cc1	16.3%	i	i	9.7%	-3.5%	10.3µM*
CC[C@H]1CN2CCc3cc(OC)c(OC)cc3C2C[C@@H]1C[C@H]1NCCc2cc(OC)c(OC)cc21 (stereo partly drawn)	u	2.06µM*	0.206µM*	x	-0.5%	u
CC12CCC3C(CC=C4CC(O)CCC43C)C1CC(=CN1CCOCC1)C2=O (stereo not drawn)	28.0%	i	i	6.0%	-5.9%	3.7%
CCn1c(O)c(C=NCc2cccs2)c(=O)n(CC)c1=S	-1.5%	i	i	-1.0%	-2.8%	u
NC(N)=NS(=O)(=O)c1ccc(N)cc1	-23.1%	i	i	-0.1%	2.0%	u
ClC=C(Cl)Cl	-1.2%	x	x	x	x	-1.3%
Cc1cc(O)c2c(c1)C(=O)C13C(=C2O)C(=O)[C@H]2[C@@H](O)[C@@H]1[C@H]1[C@H](O)[C@@H]3C(=O)C3=C(O)c4c(O)cc(C)cc4C(=O)C312 (stereo partly drawn)	-11.3%	i	9.2µM*	28.2µM*	-5.6%	-39.9%
Cn1c(=O)oc2cc(S(=O)(=O)N3CCC(C(=O)N4CCN(c5ccc(F)cc5)CC4)CC3)ccc21	u	i	u	3.7%	-3.8%	u
O=P(O)(O)CN1CCNCCN(CP(=O)(O)O)CCNCC1	4.11µM*	u	u	3.8%	-1.0%	24.9%
Nc1c(C(=O)Nc2ccc(Cl)cc2)sc2nc3c(cc12)N1CCC3CC1	x	7.31µM*	i	5.5%	x	x
c1ccc2c(CN3CCCCCCC3)c[nH]c2c1	u	14.6µM*	20.6µM*	0.1%	-0.8%	11.2%
CCOC(=O)[C@]12Cc3cc(OC)ccc3[C@H]1N(C1CCCCC1)C(=O)c1cc(OC)ccc12	x	u	16.4µM*	-1.4%	x	x
CCn1nc(/C=C/c2ccccc2)nc2c(=O)n(C)c(=O)nc1-2	u	u	4.11µM*	-1.6%	-2.7%	11.2µM*
CCOc1ccc2nc(N3CCC(C(=O)N4CCC5(CC4)OCCO5)CC3)sc2c1	25.7%	2.91µM*	u	6.7%	-0.1%	12.9%
Cc1ccc2c(c1)C1CN(C)CCC1N2C(=O)c1ccccc1NS(=O)(=O)c1cccc(C(F)(F)F)c1 (stereo not drawn)	9.3%	i	i	1.0%	-0.1%	u
CC(=O)[O][Hg][c]1ccccc1	u	x	x	x	x	43.1%
CCOc1cc2c(cc1OCC)-n1cccc1C(c1cccc(OCC)c1O)NC2 (stereo not drawn)	0.8%	i	i	4.7%	-4.2%	18.4µM*
COc1ccccc1N(CC(=O)NC1CCCC1)C(=O)c1cnn(C(C)C)c1	-3.6%	i	i	0.3%	-5.3%	21.0%
O=P(OC1CCCCC1)(OC1CCCCC1)C(O)c1c(Cl)cccc1Cl (stereo not drawn)	9.3%	18.4µM*	u	1.5%	-1.6%	u
C[C@H]1CCC/C=C/[C@@H]2C[C@H](O)C[C@H]2[C@H](O)/C=C/C(=O)O1	u	0.581µM*	0.0651µM*	0.2%	4.5%	0.651µM*!
CC(C)C12CN3CC(C(C)C)(CN(C1)C3c1ccccn1)C2=O (stereo not drawn)	x	i	i	-1.0%	x	x
CC(=O)OC(C)(C)/C=C/C(=O)[C@](C)(O)[C@H]1[C@H](O)C[C@@]2(C)[C@@H]3CC=C4[C@H](C[C@H](O)C(=O)C4(C)C)[C@]3(C)C(=O)C[C@]12C	u	8.2µM*	0.146µM*	-0.1%	0.3%	u
CC(C)CN1CCCC2(CCN(C(=O)Oc3ccccc3)CC2)C1	x	x	x	0.3%	x	x
SMILES	SW480 rereplic	KB-V1 MDR tox	KB-3-1 cytotox	PINK1 expr mod	PTAP TSG101 blk	MCF10A rereplic
Cc1cc(O)cc2c1O[C@](C)(CCC[C@H](C)CCC[C@H](C)CCCC(C)C)CC2	6.1%	x	x	x	x	18.8%
Cc1cc(/C=C/c2cccc3sc(C)[n+](CCCCI)c23)ccc1N(CCCl)CCCl	x	i	i	3.2%	x	x
CC12CCC(=O)C=C1C=CC1C2CCC2(C)C(O)CCC12 (stereo not drawn)	4.5%	2.06µM*	8.2µM*	0.1%	-3.5%	-20.1%
Cc1nn(C)cc1/C=C1/CC2C3CC=C4CC(O)CCC4(C)C3CCC2(C)C1=O (stereo not drawn)	-16.0%	18.4µM*	i	0.3%	-1.5%	u
C/C=C(\C)C(=O)N[C@@H](c1ccccc1)[C@@H](O)C(=O)O[C@H]1C[C@@]2(O)[C@@H](OC(=O)c3ccccc3)C3[C@](C)(C(=O)[C@H](OC(C)=O)C(=C1C)C2(C)C)[C@@H](O)C[C@H]1OC[C@@]31OC(C)=O (stereo partly drawn)	1.16µM*	i	u	1.6%	-3.2%	0.291µM*
C#CCOS(=O)OC1CCCCC1Oc1ccc(C(C)(C)C)cc1 (stereo not drawn)	x	x	x	-1.3%	x	x
COc1cc2nc(CN3CC=C(c4ccccc4)CC3)[nH]c(=O)c2cc1OC	u	u	7.31µM*	u	0.0%	2.91µM*
CC(=O)Nc1cc(C(=O)N2CCC3(CC2)OCCO3)ccc1S(=O)(=O)c1ccc(C)cc1	-16.3%	i	i	0.5%	-4.7%	-4.8%
CCC1(c2ccccc2)C(=O)NC(=O)N(C(=O)c2ccccc2)C1=O (stereo not drawn)	-0.1%	x	x	x	x	-1.9%
S=C=S	-4.5%	x	x	x	x	-1.8%
CC(C)n1cc(C(=O)N(CC(=O)NC2CCCC2)Cc2ccccc2)cn1	6.3%	13µM*	i	-22.7%[38.3 µM]	-2.6%	6.2%
COc1cc(C)c(CN2CC=C(c3ccc(F)cc3)CC2)cc1C	0.6%	u	i	u	-5.8%	u
O=c1[nH]/c(=C\c2ccc(N(CCCl)CCCl)cc2)c(=O)[nH]/c1=C\c1ccc(N(CCCl)CCCl)cc1	x	i	u	0.7%	x	x
CC(C)C(=O)Nc1ccc(C(=O)NCc2cccnc2)cc1	0.517µM*	i	i	-1.3%	0.8%	6.4%
C[C@]12CCC(=O)C=C1C=CC1C2CC[C@@]2(C)C1CC[C@@H]2O (stereo partly drawn)	-15.4%	3.66µM*	u	-0.2%	-4.3%	-27.1%

Compound activity deposited in PubChem BioAssay by National Center for Advancing Translational Sciences (NCATS).
